GDH-TPI inh – GDH-TPI coupled enzyme inhibition counter-screen | AID 588335 | inhibition, % at 4.8 µM | 360,000 tested, 1.2% active | GDH-TPI coupled enzyme counterscreen, NADH absorbance; in the data active = inhibition above about 30%;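 note: 0% = DMSO wells and 100% = wells lacking the enzyme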
Vc quorum ag-1 – quorum light induction in luxS cqsA deficient V. cholerae; AID 588436; V. cholerae BH1578 lux reporter, luminescence, 6 h; 350,000 tested, 0.16% active; activation, % at 18.7 µM; in the data active = activation mostly above about 9.7%, no sharp cut-off
RecA intein inh – blocks M. tuberculosis RecA intein splicing; AID 2221; 290,000 tested, 0.75% active; inhibition, % (test concentration not listed); cell-free RecA intein splicing, fluorescence; in the data active = inhibition above about 30%;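 note: 0% = vehicle wells and 100% = reference inhibitor control wells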
FBA Mtb inh – inhibitors of M. tuberculosis fructose-bisphosphate aldolase. inhibition, % at 1 µM. AID 588726. P9WQA3. purified M. tuberculosis FBA, fluorescence read-out. 360,000 tested, 2.3% active; in the data active = inhibition above about 27%;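 note: 0% = vehicle and 100% = reference inhibitor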
Rv3671c protease – Rv3671c (M. tuberculosis) protease inhibition; inhibition, % at 5.96 µM; 320,000 tested, 0.048% active; in the data active = inhibition above about 38%;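 note: extracellular domain of Rv3671c used as enzyme; 0% = enzyme with DMSO and 100% = no enzyme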
UGM FP inh – inhibitors of M. tuberculosis UDP-galactopyranose mutase; P9WIQ1; purified UGM, fluorescence polarization probe displacement; inhibition, % at 10 µM; 320,000 tested, 0.06% active; in the data active = inhibition above about 10%, passing the limit was not always enough
Target sequence (P9WIQ1 whole entry, looked up): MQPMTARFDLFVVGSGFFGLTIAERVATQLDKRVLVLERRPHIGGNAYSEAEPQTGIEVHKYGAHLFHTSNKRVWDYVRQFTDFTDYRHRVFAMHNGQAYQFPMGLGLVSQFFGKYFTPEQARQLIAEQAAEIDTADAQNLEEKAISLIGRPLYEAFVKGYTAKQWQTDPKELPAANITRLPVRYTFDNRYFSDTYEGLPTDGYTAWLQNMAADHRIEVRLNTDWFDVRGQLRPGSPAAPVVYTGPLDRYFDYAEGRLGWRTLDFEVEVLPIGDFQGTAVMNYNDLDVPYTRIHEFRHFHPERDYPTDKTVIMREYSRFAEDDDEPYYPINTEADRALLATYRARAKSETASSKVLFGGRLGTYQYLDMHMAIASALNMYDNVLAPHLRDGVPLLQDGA
Vc quorum ag-2 – inducers of V. cholerae quorum light production without autoinducers. shares compounds with Vc quorum ag-1. V. cholerae BH1578 lux reporter, luminescence, 6 h. activation, % at 50 µM. 620 tested, under 10 active; call rule not given here
HeLa 24h tox – HeLa cell viability loss at 24 h; 25 tested, under 10 active; AID 624140; CellTiter-Glo ATP luminescence; shares compounds with Vc quorum ag-1; activity change, negative = cytotoxicity, % at 35 µM;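 active = signal drop with fitted half-maximal concentration at or below twice the highest valid dose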
Numbers without * were called inactive; i = inactive; · = no result shown; + = active, no number. An excerpt weighted towards active compounds, which were near 4.1% of everything screened.

SMILES | GDH-TPI inh | Vc quorum ag-1 | RecA intein inh | FBA Mtb inh | Rv3671c protease | UGM FP inh | Vc quorum ag-2 | others
CN(C)C(=O)CCSc1nnc(-c2ccco2)o1 | -6.2 | 101.4* | 1.1 | 0.8 | 0.6 | -0.4 | 882.7
COc1ccc(-c2nc3c(c(=O)[nH]c(=O)n3Cc3ccccc3)n2Cc2ccccc2)cc1 | 5.2 | -0.4 | -1.4 | 2.8 | -13.0 | -2.8 | ·
COc1ccccc1NC(=O)Cc1ccc(-c2ccccc2)cc1 | 4.4 | + | 6.9 | 0.7 | -14.2 | -3.1 | i
COc1cccc(NC(=O)CN(C)C(=O)c2ccc(-n3cncn3)c([N+](=O)[O-])c2)c1 | 6.6 | 0.0 | · | 3.3 | -0.7 | -0.8 | ·
C=C(CO)C1Cc2cc(C(C)=O)ccc2O1 (configuration not stated) | 9.8 | -0.3 | · | 1.6 | -1.0 | 0.0 | ·
CCOC(=O)C1=C(C)N=C2SCCC(=O)N2C1c1cc(Br)ccc1OC (configuration not stated) | 6.6 | 12.5 | -0.5 | -0.2 | 0.6 | 0.2 | 0.1
CCCCOc1ccc(C(=O)N/C(=C/C=C/c2ccccc2)C(=O)O)cc1 | 22.3 | -0.6 | -60.7 | -0.7 | -7.4 | 4.5 | ·
COc1ccc(/C=N/Nc2ccccn2)c(OC)c1OC | 19.7 | -0.7 | 0.2 | -3.8 | 5.8 | -1.4 | ·
O=C(Nc1ccc(F)cc1)c1cccc(N2C(=O)C3C4C=CC(C5CC45)C3C2=O)c1 (configuration not stated) | -2.4 | -0.7 | 2.4 | -1.9 | -2.8 | -6.2 | ·
COc1cc(CCNC2=CC(=O)c3ncccc3C2=O)ccc1O | 0.9 | 5.6 | · | -6.9 | · | · | ·
CC(=O)N1CCN(C(=O)COc2ccc(Br)cc2)CC1 | 4.7 | 16.7* | 0.4 | 4.8 | -1.5 | -1.4 | -0.1
Nc1nc(SCc2nc3sc4c(c3c(=O)[nH]2)CCCC4)n[nH]1 | 0.8 | 30.8* | 1.5 | 1.3 | -9.4 | -1.9 | 0.9
COc1ccc(OCCOC(=O)CCS(=O)(=O)c2ccc(C)cc2)cc1 | 7.7 | 12.5 | -0.7 | -0.3 | -7.2 | -1.8 | 0.2
CCC(=O)c1cc2c(C)cc(=O)oc2c(C)c1O | 6.5 | -0.5 | 0.3 | 2.9 | -2.9 | 0.7 | ·
COc1ccc(OCCOC(=O)c2cccs2)cc1 | -6.1 | 524.3* | · | 2.6 | -5.2 | -1.0 | 151.8
CC(C)CC(=O)Nc1ccccc1N1CCN(C(=O)c2ccccc2)CC1 | -2.9 | 34.1* | -0.5 | 7.3 | -2.3 | 1.5 | 0.1
CCCS(=O)(=O)N1CCCC(C(=O)NCc2ccc(C)cc2)C1 (configuration not stated) | -11.0 | 12.5 | -0.1 | 2.9 | 5.1 | 0.9 | 0.0
COc1ccc(C2=NN(S(=O)(=O)c3ccccc3)C(c3ccccc3)C2)cc1 (configuration not stated) | 11.7 | i | 1.0 | 2.7 | -11.8 | -1.0 | ·
COc1ccccc1N1CCN(C(=O)c2cc3c(s2)-c2ccccc2OC3)CC1 | 13.5 | i | 6.9 | 7.6 | 3.8 | -2.4 | ·
Cc1ccc(S(=O)(=O)N(C)c2ccc(OCC(=O)N3CCCCC3)cc2)cc1 | -1.1 | 12.5 | -1.6 | 5.6 | -30.2 | -2.2 | 1.6
O=C(Nc1nnc(-c2ccc(Br)cc2)o1)c1cccc(N2C(=O)CCC2=O)c1 | 20.9 | 14.3 | 0.8 | -3.1 | -10.3 | 0.6 | 0.3
CCOC(=O)C1CCCN(C(=O)c2cc3c(OC)c(OC)c(OC)cc3[nH]2)C1 (configuration not stated) | 4.3 | 16.7* | 0.1 | 6.8 | 0.0 | -1.7 | 0.0
O=[N+]([O-])c1cccc(OCC(O)CN2CCN(S(=O)(=O)c3cc(Cl)ccc3Cl)CC2)c1 (configuration not stated) | 6.0 | i | -0.3 | -1.4 | -5.1 | -0.3 | ·
COc1ccc(NC(=O)CCS(=O)(=O)c2ccc3c(c2)CCCN3C(C)=O)cc1Cl | 2.8 | 16.7* | 2.0 | -0.3 | -8.2 | -0.2 | 3.6
O=C(Nc1nc2ccccc2n1CCN1CCOCC1)c1ccc(COc2ccccc2Br)o1 | 13.7 | i | 7.1 | 4.0 | -0.8 | -2.4 | ·
SMILES | GDH-TPI inh | Vc quorum ag-1 | RecA intein inh | FBA Mtb inh | Rv3671c protease | UGM FP inh | Vc quorum ag-2 | others
COCCNc1nc(NCc2ccc(C(C)C)cc2)c2sccc2n1 | 9.3 | -0.6 | · | 2.4 | · | · | ·
C=CC[C@H](CC(=O)N(CCO)Cc1ccccc1)C(=O)NCCOC(=O)[C@@H](CC=C)CC(=O)OC(C)(C)C | 1.8 | i | · | 2.0 | -4.2 | 5.4 | ·
COc1ccc2c(c1OC)C(=O)N1N=C(c3ccc(Br)cc3)CC21 (configuration not stated) | 13.3 | -0.8 | 4.3 | 0.6 | -8.5 | -3.9 | ·
Cc1ccc(Oc2ccc(S(=O)(=O)N3CCOCC3)cc2C(N)=O)c(-n2nc3ccccc3n2)c1 | -6.0 | 25.0* | 2.4 | 24.6 | 0.0 | -3.6 | 0.9
Cc1ccc(S(=O)(=O)N2CCOCC2)cc1C(=O)Nc1ccc2c(c1)OCCO2 | 2.7 | -8.7 | · | -0.3 | -5.3 | 1.9 | ·
CC1(C)CC(N2CCOCC2)=CC(=[N+]2CCOCC2)C1 | 29.3 | -0.5 | -1.1 | -6.0 | 4.8 | -3.6 | ·
COC(=O)c1ccccc1NC(=O)Cn1cc2c(n1)CCC(C)C2 (configuration not stated) | -5.9 | 30.2* | 2.8 | -2.9 | -1.0 | -0.6 | 28.0
COc1cccc(CNC(=O)C2CSC3(C)CCC(=O)N23)c1 (configuration not stated) | 4.2 | 14.3 | -3.2 | 1.8 | -2.5 | 0.7 | 0.0
COCCNC(=O)C1(C)CCN(C(=O)c2cc(C)n(C(C)(C)C)n2)C1 (configuration not stated) | -2.7 | 0.2 | · | -1.6 | · | · | ·
COc1cc(SC)ccc1C(=O)OCC(=O)NC1CCCC1 | -3.9 | 741.4* | -0.5 | 0.8 | 7.3 | 4.3 | i
O=C1c2ccccc2NC(c2ccccc2)N1/N=C/c1ccccc1 (configuration not stated) | 0.8 | 0.4 | 3.5 | 7.5 | -2.0 | -1.8 | ·
CCn1cc(C(=O)NC2CCCCC2C)c(=O)c2ccc(C)nc21 (configuration not stated) | 14.2 | 30.0* | -0.8 | -3.6 | -7.7 | 0.4 | 0.0
COc1ccc(C2CC(c3cccs3)=NN2c2ccc(C=O)cc2)cc1 (configuration not stated) | · | · | i | · | -1.0 | 9.7 | ·
C[C@@H](NC(=O)c1ncn(C)c1C(=O)N[C@H](C)c1ccccc1)c1ccccc1 | 6.7 | 1.3 | · | -1.2 | 4.1 | -2.2 | ·
COc1ccc(-c2c(C)c3ccc(OCC(C)=O)cc3oc2=O)cc1 | · | i | 1.1 | · | -15.3 | 3.5 | ·
COc1ccc(NC(=O)CN2CCN(CC(=O)Nc3ccc(F)cc3)CC2)c(OC)c1 | 7.3 | i | -4.9 | 0.0 | 1.1 | 2.2 | ·
Cc1ccc(Nc2nc(N)nc(N)c2N=O)cc1C | · | · | · | -0.5 | · | · | ·
O=C(NCc1ccccc1)C1CCCN(S(=O)(=O)c2cccnc2)C1 (configuration not stated) | -4.9 | 25.4 | 4.1 | -0.8 | 2.6 | 0.8 | 0.0
COc1ccc(COc2cc(-c3cccc(OC)c3)nc3ccc(NC(=O)c4ccc(C)cc4)cc23)cc1 | 20.3 | 7.1 | 0.6 | 16.5 | -123.5 | 1.0 | ·
COc1cc(NC(=O)CN2C(=O)CN(C)C2=O)c(C)cc1[N+](=O)[O-] | 23.2 | 0.3 | -1.1 | -0.5 | 6.9 | 0.3 | ·
